Columns and labels:
Assay in all cases: phenotypically active (imaging signature differs from DMSO and reproducible) at any of 0.3-9 uM (binary (1 = active, 0 = inactive)); higher = active
Conditions in all cases: treatment time: 24 h
[1] = test system: A549-ACTB-RAB5A
In short: (§1)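 Phenotypic activity depended on meeting both a deviation and a reproducibility criterion. The fifteen gene-edited A549, HepG2 and WPMY1 reporter lines were treated at 0.3, 1, 3 or 9 µM for 24 h, four wells each, then imaged live with features normalised to solvent control wells. Deviation required ≥3 of 4 wells past the 95th percentile of control Euclidean distances, and reproducibility a median replicate Pearson correlation above the 95th percentile of non-replicates.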

[2] = test system: A549-CANX-COX4
In short: as §1

[3] = test system: A549-GM130-SQSTM1
In short: as §1

[4] = test system: A549-TP53BP1-CLTA
In short: as §1

[5] = test system: A549-TUBA1B-RELA
In short: as §1

[6] = test system: HepG2-ACTB-RAB5A
In short: as §1

[7] = test system: HepG2-CANX-COX4
In short: as §1

[8] = test system: HepG2-GM130-SQSTM1
In short: as §1

[9] = test system: HepG2-TP53BP1-CLTA
In short: as §1

[10] = test system: HepG2-TUBA1B-RELA
In short: as §1

[11] = test system: WPMY1-ACTB-RAB5A
In short: as §1

[12] = test system: WPMY1-CANX-COX4
In short: as §1

[13] = test system: WPMY1-GM130-SQSTM1
In short: as §1

[14] = test system: WPMY1-TP53BP1-CLTA
In short: as §1

[15] = test system: WPMY1-TUBA1B-RELA
In short: as §1

Measured: phenotypically active

C#C[C@]1(O)CC[C@H]2[C@@H]3CCc4cc(OC)ccc4[C@H]3CC[C@@]21C [mestranol]
inactive: [1] 0 | [2] 0 | [3] 0 | [4] 0 | [5] 0 | [6] 0 | [7] 0 | [8] 0 | [9] 0 | [10] 0 | [11] 0 | [12] 0 | [13] 0 | [14] 0 | [15] 0

Nc1ccc(C(=O)O)c(O)c1 [aminosalicylate]
inactive: [1] 0 | [2] 0 | [3] 0 | [4] 0 | [5] 0 | [6] 0 | [7] 0 | [8] 0 | [9] 0 | [10] 0 | [11] 0 | [12] 0 | [13] 0 | [14] 0 | [15] 0

NS(=O)(=O)c1cc2c(cc1Cl)N=CNS2(=O)=O [chlorothiazide]
inactive: [1] 0 | [2] 0 | [3] 0 | [4] 0 | [5] 0 | [6] 0 | [7] 0 | [8] 0 | [9] 0 | [10] 0 | [11] 0 | [12] 0 | [13] 0 | [14] 0 | [15] 0

COc1ccc2c3c1O[C@H]1C[C@@H](O)C=C[C@@]31CCN(C)C2 [galantamine]
inactive: [1] 0 | [2] 0 | [3] 0 | [4] 0 | [5] 0 | [6] 0 | [7] 0 | [8] 0 | [9] 0 | [10] 0 | [11] 0 | [12] 0 | [13] 0 | [14] 0 | [15] 0

COCCOC(=O)C1=C(C)NC(C)=C(C(=O)OC(C)C)C1c1cccc([N+](=O)[O-])c1 (stereo not given) [nimodipine]
inactive: [1] 0 | [2] 0 | [3] 0 | [4] 0 | [5] 0 | [6] 0 | [7] 0 | [8] 0 | [9] 0 | [10] 0 | [11] 0 | [12] 0 | [13] 0 | [14] 0 | [15] 0

CC(=O)CCCCn1c(=O)c2c(ncn2C)n(C)c1=O [Pentoxifylline]
inactive: [1] 0 | [2] 0 | [3] 0 | [4] 0 | [5] 0 | [6] 0 | [7] 0 | [8] 0 | [9] 0 | [10] 0 | [11] 0 | [12] 0 | [13] 0 | [14] 0 | [15] 0

CCOC(=O)[C@H](CCc1ccccc1)N[C@@H](C)C(=O)N1CCC[C@H]1C(=O)O [enalapril]
inactive: [1] 0 | [2] 0 | [3] 0 | [4] 0 | [5] 0 | [6] 0 | [7] 0 | [8] 0 | [9] 0 | [10] 0 | [11] 0 | [12] 0 | [13] 0 | [14] 0 | [15] 0

CC(C)(C(=O)O)c1ccc(C(O)CCCN2CCC(C(O)(c3ccccc3)c3ccccc3)CC2)cc1 (stereo not given) [fexofenadine]
inactive: [1] 0 | [2] 0 | [3] 0 | [4] 0 | [5] 0 | [6] 0 | [7] 0 | [8] 0 | [9] 0 | [10] 0 | [11] 0 | [12] 0 | [13] 0 | [14] 0 | [15] 0

C#CCN(C)Cc1ccccc1 [pargyline]
inactive: [1] 0 | [2] 0 | [3] 0 | [4] 0 | [5] 0 | [6] 0 | [7] 0 | [8] 0 | [9] 0 | [10] 0 | [11] 0 | [12] 0 | [13] 0 | [14] 0 | [15] 0

Cc1cc2cc(NS(=O)(=O)c3ccc(C#N)cc3)ccc2n(C)c1=O
inactive: [1] 0 | [2] 0 | [3] 0 | [4] 0 | [5] 0 | [6] 0 | [7] 0 | [8] 0 | [9] 0 | [10] 0 | [11] 0 | [12] 0 | [13] 0 | [14] 0 | [15] 0

O=C(O)c1ccc(N2N=C(Cc3ccccc3)/C(=C/c3ccc(-c4ccccc4F)o3)C2=O)cc1
inactive: [1] 0 | [2] 0 | [3] 0 | [4] 0 | [5] 0 | [6] 0 | [7] 0 | [8] 0 | [9] 0 | [10] 0 | [11] 0 | [12] 0 | [13] 0 | [14] 0 | [15] 0

Source: the supplement of paper PMC7411054
